# In all, about 69,000 compounds went through this assay and about 1,000 (1.4%) showed an effect of 50% or more. The sample holds strong results, similar compounds and a random draw of the others, so the mix is not that of the screen.
# Test system: Leishmania donovani
# Experiment: Leishmania intramacrophage assay
# Assay type: functional, organism-based
# Set-up: scale not given: in the data most compounds retested in dose-response had high values
compound,measurement,setting,value
Cn1ncc2c(NCCOc3ccc(F)cc3)nc(C3CCCC3)nc21,Percent Effect,"30 µM, 30.03 µM",50.15%
CC[C@H]1CN(C(=O)C2CC2)CC[C@H]1CC(=O)NCCN1CCOCC1,Percent Effect,"30.3 µM, […]",-123.3%
CN(Cc1n[nH]c2c1CCCC2)C(=O)c1cccc(CCC(C)(C)O)c1,Percent Effect,"30.3 µM, […]",22.46%
CN(Cc1n[nH]c2c1CCC2)C(=O)c1cccc(CCC(C)(C)O)c1,Percent Effect,"30.3 µM, […]",57.38%
CN(Cc1cc[nH]n1)C(=O)c1cccc(CCC(C)(C)O)c1,Percent Effect,"30 µM, 30.03 µM",14.32%
N#Cc1ccc(CN2CCN(C(=O)c3cc(C4CC4)[nH]n3)CC2)cc1,Percent Effect,"30 µM, 30.03 µM",47.32%
CC(C)(C)CN(CCC#N)C(=O)c1cccc(CN2CCCC2)c1,Percent Effect,"30.3 µM, […]",15.51%
Cc1cccnc1C(=O)N1CCCC(c2[nH]ncc2S(C)(=O)=O)C1 (stereo not given),Percent Effect,"30 µM, 30.03 µM",-23.25%
CC(=O)N1CC[C@]2(O)CCN(Cc3nc(C)c[nH]3)C[C@@H]2C1,Percent Effect,"30.3 µM, […]",3.766%
O=C(O)C(F)(F)F.O=C(O)C(F)(F)F.c1cnc(N2C[C@H]3CCN(CCN4CCCC4)C[C@H]3C2)cn1,Percent Effect,"30.3 µM, […]",50.81%
O=C(O)C(F)(F)F.c1cnc(N2C[C@H]3CCN(CC4CC4)C[C@H]3C2)cn1,Percent Effect,"30.3 µM, […]",30.4%
O=C(C1CCCC1)N1C[C@@H]2CCN(c3cnccn3)C[C@@H]2C1.O=C(O)C(F)(F)F,Percent Effect,"30.3 µM, […]",10.31%
COC(=O)c1ccc(OC)c(OC23CCCN(CC2)C3)c1 (stereo not given),Percent Effect,"30.3 µM, […]",-2.222%
COc1ccc(SCC2CNc3nc4ccccc4c(=O)n32)cc1 (stereo not given),Percent Effect,"30.3 µM, […]",24.33%
O=C(NCCNc1ccc(C(F)(F)F)cn1)c1ccc(F)cc1Cl,Percent Effect,30 µM,35.81%
Cc1nccn1CCC1CCCCN1Cc1ccc(O)cc1Cl (stereo not given),Percent Effect,"30.3 µM, […]",62.65%
Cc1cc2c(cc1CN1CCCCC1CCn1ccnc1C)OCO2 (stereo not given),Percent Effect,"30.3 µM, […]",16.68%
Cc1nccn1CCC1CCCCN1Cc1ccncc1 (stereo not given),Percent Effect,"30 µM, 30.03 µM",14.55%
COc1ccc(CCN2CCCC(CN(C)Cc3ccc(C)o3)C2)cc1 (stereo not given),Percent Effect,"30 µM, 30.03 µM",48.36%
COc1ccccc1CCN1CCCC(CN(C)Cc2c[nH]c(C)n2)C1 (stereo not given),Percent Effect,"30.3 µM, […]",23.77%
COc1ccccc1CCN1CCCC(CN(C)Cc2ccc(C)o2)C1 (stereo not given),Percent Effect,"30.3 µM, […]",51.06%
CN(C)S(=O)(=O)N1CCC(Oc2ccc(C#N)cc2)CC1,Percent Effect,"30 µM, 30.03 µM",23.32%
COCCNC(=O)CCn1ncc2c(Cl)cccc21,Percent Effect,"30.3 µM, […]",-81.24%
CN(C)C(=O)CNC(=O)CCn1ncc2c(Cl)cccc21,Percent Effect,"30 µM, 30.03 µM",13.94%
CN(C)CCNC(=O)CCn1ncc2c(Cl)cccc21,Percent Effect,"30.3 µM, […]",55.96%
CCN(CC)CC(=O)NCc1cccnc1-n1cnc2ccccc21,Percent Effect,"30.3 µM, […]",12.53%
Cc1nc(CNc2ccc(C(=O)NCc3ccco3)cc2C)no1,Percent Effect,"30.3 µM, […]",3.169%
COc1cc(N2CC[C@@H](O)[C@@H]2Cc2ccccc2)ncn1,Percent Effect,"30.3 µM, […]",51.86%
COc1cc(N2CC[C@H](O)[C@@H]2Cc2cccnc2)ncn1,Percent Effect,"30.3 µM, […]",5.968%
COc1cc(N2CC[C@H](O)[C@@H]2Cc2ccccc2)ncn1,Percent Effect,"30.3 µM, […]",33.09%
Cc1cc(C(=O)N2CC[C@@]3(C[C@@H](NS(C)(=O)=O)CCO3)C2)no1,Percent Effect,"30.3 µM, […]",13.02%
O=C(CCn1cncn1)NCCOc1cccc(Cl)c1,Percent Effect,"30.3 µM, […]",-12.3%
Cc1c(C(C)NC2CCN(C(C)C)CC2)cnn1-c1ccc(F)cc1F (stereo not given),Percent Effect,"30.3 µM, […]",61.65%
CC(=O)N1CCC(NC(C)c2cnn(-c3ccc(F)cc3F)c2C)CC1 (stereo not given),Percent Effect,"30.3 µM, […]",3.786%
Cc1c(C(C)NC2CCCC2)cnn1-c1ccc(F)cc1F (stereo not given),Percent Effect,"30.3 µM, […]",6.771%
CCN(CCOC)C(=O)c1ccc2c(c1)nc(N1CC[C@H](O)C1)n2C,Percent Effect,"30.3 µM, […]",20.98%
COc1c(CNCc2ccc3c(c2)OCCO3)c(C(C)C)nn1C,Percent Effect,30 µM,-2.541%
CCc1nc(C)c(CN2CCN(c3ncnc4c(C)csc34)CC2)[nH]1,Percent Effect,"30.3 µM, […]",24.01%
CCc1nc(C)c(CN2CCN(c3ncnc4scc(C)c34)CC2)[nH]1,Percent Effect,"30.3 µM, […]",-3.854%
Cc1n[nH]c(CN2CCN(c3ncnc4scc(C)c34)CC2)c1Cl,Percent Effect,"30.3 µM, […]",71.39%
Cc1ccccc1CCNC(=O)C1CC(=O)N(CC(F)(F)F)C1 (stereo not given),Percent Effect,"30 µM, 30.03 µM",9.865%
O=C(NCCn1ccnc1)N1CCCC1c1ccc2c(c1)OCCO2 (stereo not given),Percent Effect,30 µM,14.25%
CC(C)(C(=O)NCc1n[nH]c(=O)[nH]1)c1ccc(F)cc1,Percent Effect,"30.3 µM, […]",17.25%
Cc1cc(=O)n2nc(Oc3ccc(F)c(F)c3)sc2n1,Percent Effect,"30.3 µM, […]",-0.08982%
Cc1cc(=O)n2nc(Oc3ccc(Cl)c(C)c3)sc2n1,Percent Effect,"30.3 µM, […]",74.91%
Cc1cc(=O)n2nc(Oc3cc(Cl)cc(Cl)c3)sc2n1,Percent Effect,"30.3 µM, […]",-38.32%
COC(=O)NC1(C(=O)NCc2ccc(-c3ccn[nH]3)cc2)CCCC1,Percent Effect,"30.3 µM, […]",3.496%
CNC(=O)c1sccc1N(C)S(=O)(=O)c1ccc(Cl)cc1,Percent Effect,"30.3 µM, […]",77.15%
CCNC(=O)c1sccc1N(C)S(=O)(=O)c1ccc(Cl)cc1,Percent Effect,"30.3 µM, […]",2.943%
CC(C)NC(=O)c1sccc1N(C)S(=O)(=O)c1ccc(Cl)cc1,Percent Effect,"30 µM, 30.03 µM",7.242%

# — ChEMBL document CHEMBL3988442, “University of Dundee, Small-Polar-MMV Screening Library” (2021)
